Inhibition data for 62 compounds are collected here from PubChem BioAssay AID693 (University of Pittsburgh Molecular Library Screening Center, 2007).

Structures are written as SMILES. Screen size: about 97,000 compounds; about 130 (0.13%) were called active. The full list was thinned out, with actives kept by preference. Unmarked numbers belong to inactive results. No stated cut-off is given here; in the data, active means inhibition above about 34% (passing the limit was not always enough); inactive means the rest.

Sequence of Serine/threonine-protein kinase PLK1 (Homo sapiens) (P53350 whole entry, looked up): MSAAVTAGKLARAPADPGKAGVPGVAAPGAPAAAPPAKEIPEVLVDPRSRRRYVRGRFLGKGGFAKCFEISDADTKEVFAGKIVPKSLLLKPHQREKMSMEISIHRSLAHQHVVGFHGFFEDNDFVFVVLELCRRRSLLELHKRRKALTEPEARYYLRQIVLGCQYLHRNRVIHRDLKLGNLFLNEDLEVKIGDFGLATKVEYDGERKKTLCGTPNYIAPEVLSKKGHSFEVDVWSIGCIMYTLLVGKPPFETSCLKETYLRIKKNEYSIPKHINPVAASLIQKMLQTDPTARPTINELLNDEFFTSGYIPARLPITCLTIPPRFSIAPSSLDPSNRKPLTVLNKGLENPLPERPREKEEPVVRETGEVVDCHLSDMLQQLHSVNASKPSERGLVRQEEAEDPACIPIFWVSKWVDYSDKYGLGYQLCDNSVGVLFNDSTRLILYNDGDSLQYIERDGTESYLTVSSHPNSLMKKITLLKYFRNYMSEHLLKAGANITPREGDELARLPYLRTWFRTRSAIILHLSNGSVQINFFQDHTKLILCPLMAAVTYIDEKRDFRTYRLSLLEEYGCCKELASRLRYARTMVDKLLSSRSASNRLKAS

The experiment addresses Serine/threonine-protein kinase PLK1 (Homo sapiens) (UniProt P53350). The experiment is described as follows: blockers of phosphopeptide binding to Plk1 PBD – biochemical, fluorescence polarization, primary screen (AID 693). To be noted: stronger effect = higher value,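 tested at about 20 µM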.
`CCCCOc1ccc(N(CC(=O)NCC2CCCO2)C(=O)CCC(=O)Nc2cc(C)ccn2)cc1` (configuration not stated): the inhibition is -5.72%.

Regarding `Cn1c(N)c(C(=O)COC(=O)C23CC4CC(CC(C4)C2)C3)c(=O)n(C)c1=O`, the inhibition is -3.11%.

On to `COc1ccc(S(=O)(=O)Nc2ccc3oc(C)c(C(C)=O)c3c2)cc1`, for which the inhibition was -17.3%.

With `CCOC(=O)N1CCN(C(=O)COc2ccc(Cl)cc2C)CC1`, the inhibition is -13.2%.

As for `CC1(C)CC(=O)C=C(NCCN2CCNCC2)C1`, the inhibition was -22%.

With `CC(C)(C)NS(=O)(=O)c1ccc(NC(=O)NC2CCCCC2)cc1`, the inhibition was -21.3%.

As to `CC(=O)c1ccc2c(ccc3ccccc32)c1`, the inhibition was -3.5%.

Turning to `Cc1cccc(CCNS(=O)(=O)c2ccc(S(=O)(=O)NC3CCCC3)cc2)c1`, the inhibition is -16.4%.

Regarding `COc1ccc(-c2oc(/N=C/N3CCCC3)c(C#N)c2-c2ccc(OC)cc2)cc1`, the inhibition was -15.2%.

Consider `N#Cc1ccsc1NC(=O)CN1CCCCC1`, for which the inhibition was -12.8%.

Turning to `COC(=O)c1ccccc1NC(=O)Cc1ccccc1OC`, the inhibition was 12.5%.

On to `Cc1ccc(S(=O)(=O)N(c2cccc(C)c2)C2CCS(=O)(=O)C2)cc1` (configuration not stated), for which the inhibition was -7%.

Take `Cc1nn(CCOc2ccccc2)c(=O)n1-c1ccccc1F`: the inhibition was 8.4%.

Consider `COc1ccc(NS(=O)(=O)c2ccc(NC(=S)NC(=O)CC(C)C)cc2)cc1`, for which the inhibition was 3.41%.

In the case of `COc1ccc(C2CC(=O)Nc3cc(C)c(C)cc32)c(OC)c1OC` (configuration not stated), the inhibition was 3.42%.

As to `COC(=O)c1c(-c2cccs2)csc1NC(=O)CSc1ncnc2sc(C)c(C)c12`, the inhibition was -2.76%.

For `CC(C)(C)NS(=O)(=O)CC12CCC(CC1=O)C2(C)C` (configuration not stated), the inhibition is -2.53%.

With `Cc1nc2c(-c3ccc(F)cc3)c(C)nn2c(C)c1CCC(=O)NCc1ccco1`, the inhibition is 2.38%.

For `COc1ccc(C(=O)Nc2nc(-c3ccc(OC)cc3)c(-c3ccc([N+](=O)[O-])cc3)s2)cc1`, the inhibition was -2.13%.

Take `COc1cc(OC)c(/C=N/NC(=O)c2ccc([N+](=O)[O-])cc2)cc1Br`: the inhibition was -6.93%.

Take `Cn1c(Cn2nnc3ccccc32)nnc1SCC(=O)c1ccccc1F`: the inhibition is -16.2%.

For the compound `COc1ccc(Nc2oc(-c3ccccc3Cl)nc2C#N)cc1`, the inhibition was 42.4% (active).

On to `O=c1c2ccccc2nc2n1C(CSc1ccc(Cl)cc1)CN2` (configuration not stated), for which the inhibition was 23.7%.

As for `Cc1cc(C)c(S(=O)(=O)NCC2CCC(C(=O)NCc3ccc4c(c3)OCO4)CC2)c(C)c1` (configuration not stated), the inhibition was -7.41%.

With `COc1cc(C(=O)OC(C)C(=O)NCC2CCCCC2)cc(NC(=O)c2ccco2)c1OC` (configuration not stated), the inhibition was 2.04%.

Take `CO/N=C(/CS(=O)(=O)c1ccc(Br)cc1)c1ccc(OC)cc1`: the inhibition is 2.77%.

Take `O=C1CCN(C(=O)Nc2ccccc2)N1`: the inhibition was 11.2%.

For `Cc1ccc(C2NC(=S)NC3=C2N2CCC3CC2)cc1` (configuration not stated), the inhibition is 3.93%.

Regarding `CC(C)Oc1ccc(CCc2n[nH]c(=S)n2Cc2ccccc2)cc1`, the inhibition was -2.84%.

For `CC1CCCN(C(C(=O)Nc2ccc(C(C)C)cc2)c2ccc3c(c2)OCO3)C1` (configuration not stated), the inhibition is -23.5%.

Turning to `COc1ccc(CCNC(=S)NC(=O)/C=C/c2ccc(C)cc2)cc1OC`, the inhibition is -11.8%.

Regarding `CC1(C)CC(=O)C=C(NCCCNC2CCCCC2)C1`, the inhibition was -8.28%.

In the case of `O=C(CCn1c(SCC(=O)c2ccccc2)nc2ccccc2c1=O)NCc1ccc(F)cc1`, the inhibition is 4.81%.

As for `CC(C)OC(=O)c1c(NC(=O)c2ccco2)sc2c1CCCC2`, the inhibition was -34.8%.

On to `CC1CCN(C(=O)c2cc3nc(C4CC4)cc(C(F)(F)F)n3n2)CC1`, for which the inhibition is -4.74%.

As for `CC1(C)CC(=O)C=C(NCc2ccncc2)C1`, the inhibition was 41.4% (active).

With `O=C(NC1CCCCC1)c1cc([N+](=O)[O-])ccc1N1CCOCC1`, the inhibition is 22%.

As to `CCCCNC(=O)c1onc(CSc2cccc(OC)c2)c1C(=O)O`, the inhibition was 25.6%.

`COc1ccc2c(Cl)c(C(=O)NCc3ccco3)sc2c1`: the inhibition is -10.8%.

As for `O=C(Nc1ccc(Cl)cc1)c1cc2nc(C3CC3)cc(C(F)(F)F)n2n1`, the inhibition is 6.19%.

Turning to `Clc1ccc(-c2cc(COc3ccccc3)no2)cc1Cl`, the inhibition was -15.4%.

With `CCCn1nnnc1NC(=O)COc1ccc(Cl)cc1C`, the inhibition was 12.8%.

As to `CN1CC(c2ccccc2)C2(COc3ccccc3C2=O)C12C(=O)Nc1ccccc12` (configuration not stated), the inhibition is 5%.

On to `O=C(N/N=C/c1ccsc1)c1cc(O)cc(O)c1`, for which the inhibition was -12.8%.

`Oc1ccc2ccc3cccc[n+]3c2c1`: the inhibition was 61.2% (active).

In the case of `CC1CCC(N2CC(=O)N(Cc3ccc4c(c3)OCO4)C(c3ccc(F)cc3)C2=O)CC1` (configuration not stated), the inhibition is -19%.

On to `CCOC(=O)c1sc2nc(SC)nc(-c3ccccc3)c2c1N`, for which the inhibition is -9.12%.

`O=C(Cn1cc(-c2nnnn2-c2ccc(Cl)cc2)c(=O)c2ccccc21)c1ccccc1`: the inhibition was 6.2%.

`CCOC(=O)c1c(-c2ccccc2)csc1NC(=S)NC(=O)c1ccccc1`: the inhibition was 12%.

Turning to `COc1ccccc1OCc1nc2ccccc2s1`, the inhibition is 7.18%.

As to `COCc1cc(C)nc2sc(C(=O)NC3CCCCC3)c(N)c12`, the inhibition is -36.6%.

As for `O=C(c1ccc(Cl)cc1)c1cnc(Nc2ccccc2)s1`, the inhibition is -14.3%.

For `O=C(CSCc1ccccc1Cl)NNC(=O)c1ccccc1`, the inhibition is -5.03%.

Regarding `Cc1ccc(NC(=O)N2CCC(O)(c3cccnc3)CC2)cc1`, the inhibition was 2.21%.

In the case of `CCOC(=O)C1(S(=O)(=O)c2ccc(Cl)cc2)CCN(Cc2ccccc2)CC1`, the inhibition was -3.07%.

For the compound `CC(=O)Nc1ccc(OCC(O)CN2CCN(c3ccccc3Cl)CC2)cc1` (configuration not stated), the inhibition was -14%.

In the case of `O=C(CSCc1ccc(Cl)cc1)N1CCN(Cc2ccc3c(c2)OCO3)CC1`, the inhibition was -16.3%.

With `CCN(CC)CCN1C(=O)C(=O)/C(=C(/O)c2cnn(-c3ccccc3)c2C)C1c1cccs1` (configuration not stated), the inhibition was -7.79%.

Turning to `C=CCn1c(N)cc(=O)nc1SCC(=O)Nc1cccc2ccccc12`, the inhibition was 15.4%.

For the compound `Cc1ccc(OC(=O)c2ccccc2C(=O)OCC(F)(F)C(F)F)cc1`, the inhibition was -16.7%.

Consider `Cc1ccccc1NC(=O)c1ccccc1NS(=O)(=O)c1cccc2cccnc12`, for which the inhibition is 4.72%.

For the compound `COC(=O)c1ccc(OCC(=O)NC(C)(C)C)cc1`, the inhibition was 5.58%.
